For one assay, the system named is Klebsiella pneumoniae. The note with it: Concentration 32 ug.mL-1;; ASSAY_TEST Inhibition of Bacterial Growth; detection method Absorption (OD600); MEDIA CAMHB; plate type 384well; NBS; CORNING #3640; time 18 hr.
In another assay the test system is Candida albicans. The note with it: Concentration 32 ug.mL-1; ASSAY_TEST Inhibition of Fungal Growth; detection method Absorption (OD530).
For the next assay, the system named is Cryptococcus neoformans. To be noted: Concentration 32 ug.mL-1; ASSAY_TEST Inhibition of Fungal Growth; detection method Resazurin; Absorption (OD600-OD570); plate type 384well; NBS; CORNING #3640. For orientation: The colour change of resazurin is a common sign of viable cells or microbes.

Measured potencies and affinities stand elsewhere.

Regarding `Cc1ccc(-c2cc3c4nn(CC(=O)NCc5ccccc5Cl)c(=O)n4ccn3n2)cc1C`, the Inhibition in the assay with Klebsiella pneumoniae is given as 7.47%; in the assay with Candida albicans, -1.05%; with Cryptococcus neoformans, -5.01%.

On to `COc1ccc(N(Cc2cccc(F)c2)S(=O)(=O)c2ccc3nncn3c2)cc1`, for which the values for the Inhibition in the assay on Klebsiella pneumoniae, in the assay on Candida albicans and with Cryptococcus neoformans were 25.01%, 3.57% and -1.54%, respectively.

On to `Cc1cc2nn(CC(=O)Nc3ccc(F)cc3C)c(=O)n2c(Nc2ccc(F)cc2)n1`, for which the Inhibition in the assay with Klebsiella pneumoniae is listed as 7.08%; in the assay with Candida albicans, 9.27%; in the assay on Cryptococcus neoformans, -2.95%.

For `Cc1ccc(CSc2nnc3c(=O)n(-c4ccc(Br)cc4)ccn23)cc1`, the figures for the Inhibition in the assay with Klebsiella pneumoniae, in the assay with Candida albicans and with Cryptococcus neoformans were 11.07%, 8.75% and -7.86%, respectively.

With `CCc1ccccc1Sc1nccn2c(=O)n(CC(=O)Nc3cc(Cl)c(OC)cc3OC)nc12`, the Inhibition in the assay with Klebsiella pneumoniae is listed as -2.45%; in the assay with Candida albicans, 17.44%; in the assay on Cryptococcus neoformans, -4.37%.

For `O=C(Cn1nc2ccc(SC3CCCCC3)nn2c1=O)Nc1ccc2c(c1)OCO2`, the values for the Inhibition in the assay on Klebsiella pneumoniae, in the assay with Candida albicans and with Cryptococcus neoformans were -18.44%, 1.48% and -3.38%, respectively.

Take `Cc1ccc(CNC(=O)CSc2nnc3c4cc(-c5ccc(C)cc5)nn4ccn23)cc1`: the Inhibition with Klebsiella pneumoniae is given as 11.71%; in the assay on Candida albicans it was -0.39%; in the assay with Cryptococcus neoformans, -36.09%.

For the compound `O=C(Cn1nc2c(SC3CCCCC3)nccn2c1=O)Nc1ccccc1F`, the Inhibition with Klebsiella pneumoniae is listed as 4.58%; in the assay with Candida albicans, 0.33%; in the assay with Cryptococcus neoformans, -26.33%.

`CC(C)c1nnc2c(=O)n(CC(=O)Nc3cc(Cl)ccc3Cl)c3ccccc3n12`: the results for the Inhibition in the assay with Klebsiella pneumoniae, in the assay on Candida albicans and in the assay on Cryptococcus neoformans were 7.9%, 3.43% and -8.45%, respectively.

`CCc1ccc(N(Cc2ccc(F)cc2)S(=O)(=O)c2cccn3c(C)nnc23)cc1`: the Inhibition in the assay on Klebsiella pneumoniae is -1.65%; with Candida albicans, 6.88%; in the assay on Cryptococcus neoformans, -7.64%.

For `Cc1oc(-c2cccc(Cl)c2)nc1CSc1nc2ccccc2n2c(C)nnc12`, the Inhibition is 5.28% in the assay with Klebsiella pneumoniae, 6.15% with Candida albicans and -6.37% in the assay on Cryptococcus neoformans.

On to `COc1ccc(CNC(=O)CSc2nnc3c4cc(-c5ccc(C)cc5)nn4ccn23)cc1`, for which the figures for the Inhibition with Klebsiella pneumoniae, in the assay on Candida albicans and with Cryptococcus neoformans were 9.18%, 1.16% and -27.11%, respectively.

With `COc1ccc(N2CCN(C(=O)Cn3nc4c(Oc5cccc(C)c5C)nccn4c3=O)CC2)cc1`, the Inhibition is on record as 15.7% with Klebsiella pneumoniae, -0.29% in the assay with Candida albicans and -13.03% in the assay with Cryptococcus neoformans.

Take `Cc1ccc(-c2ccc3nn(CC(=O)NC4CCCCC4)c(=O)n3n2)cc1C`: the Inhibition in the assay with Klebsiella pneumoniae was 13.52%; with Candida albicans, 3.29%; with Cryptococcus neoformans, -9.98%.

Turning to `CCCCN(CC)C(=O)CSc1nnc2c(=O)n(Cc3ccccc3F)ccn12`, the Inhibition with Klebsiella pneumoniae was 7.9%; in the assay with Candida albicans, 2.5%; with Cryptococcus neoformans, -19.25%.

For the compound `CC1CCCN(c2nccn3c(=O)n(CC(=O)Nc4ccc5c(c4)OCO5)nc23)C1` (centres undefined), the Inhibition is listed as 1.66% in the assay on Klebsiella pneumoniae, -0.45% with Candida albicans and -11.4% in the assay with Cryptococcus neoformans.

For the compound `CC(C)CCNC(=O)CSc1nnc2c(=O)n(Cc3ccc(F)cc3)ccn12`, the figures for the Inhibition in the assay with Klebsiella pneumoniae, with Candida albicans and in the assay with Cryptococcus neoformans were 4.54%, 1.44% and -7.36%, respectively.

Take `COc1ccccc1-n1ccn2c(SCc3ccc(Cl)cc3)nnc2c1=O`: the Inhibition with Klebsiella pneumoniae is recorded as 8.98%; in the assay on Candida albicans it was 1.6%; in the assay on Cryptococcus neoformans, -13.63%.

For `COc1cc(NC(=O)Cn2nc3c4c5c(sc4ncn3c2=O)CCCC5)cc(OC)c1OC`, the Inhibition in the assay with Klebsiella pneumoniae is given as 9%; with Candida albicans it was 0.11%; with Cryptococcus neoformans, -14.64%.

`Cc1ccccc1CSc1nnc2c(=O)n(-c3ccc(Br)cc3)ccn12`: the Inhibition is recorded as 3.65% in the assay on Klebsiella pneumoniae, 15.24% with Candida albicans and -9.13% with Cryptococcus neoformans.

In the case of `COc1ccc(CNC(=O)Cn2nc3c(Oc4cccc(C)c4C)nccn3c2=O)cc1`, the Inhibition in the assay on Klebsiella pneumoniae is recorded as 3.56%; with Candida albicans, -0.71%; in the assay with Cryptococcus neoformans, -3.17%.

Regarding `Cc1ccc(-c2ccc3nn(Cc4cc(F)cc(F)c4)c(=O)n3n2)cc1C`, the values for the Inhibition in the assay with Klebsiella pneumoniae, in the assay on Candida albicans and in the assay on Cryptococcus neoformans were 3.15%, 0.47% and -8.58%, respectively.

Turning to `COc1ccccc1NC(=O)Cn1nc2c(Oc3ccc(Cl)cc3)nccn2c1=O`, the results for the Inhibition in the assay with Klebsiella pneumoniae, in the assay on Candida albicans and with Cryptococcus neoformans were 6.51%, 22.33% and -8.59%, respectively.

As usually defined, the Inhibition is the drop in the measured response relative to a control, in per cent.

For the origin of these results see ChEMBL document CHEMBL4513146, “CO-ADD screening of Karazin Kharkiv National University (Ukraine) compounds”.
